PubChem BioAssay (NCI)
About 83,000 compounds went through this panel and 20% of them were active in at least one assay; those are over-represented in the sample as a whole.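 Interpretation: 100, growth as untreated; towards 0, rising growth inhibition; 0, no net growth; 0 to -100, cell death. Compounds scoring below 10 were considered active.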 A number with no mark means an inactive call. Activity calls are given as the source filed them.

These molecules were tested on NCI-H460 lung (assay: NCI-60 one-dose screen, 48 h (100 = growth as untreated, 0 = no growth, -100 = all killed)). Details: 10 µM.
In the case of `COc1cc2cc(C(=O)N3C[C@@H](CCl)c4c3cc(OC(=O)N3CCN(C)[C@@H]5CSSC[C@H]53)c3ccccc43)[nH]c2c(OC)c1OC`, the growth is reported as -68.9% (active).
For `CC1=C(CCC=O)C2=C(C)C3(CC3)[C@@](C)(O)C(=O)C2=C1`, the growth was -42.6% (active).
`COC(=O)C[C@](O)(CCC(C)C)C(=O)O[C@@H]1C(OC)=C[C@]23CCCN2CCc2cc4c(cc2[C@H]13)OCO4` was tested, and the growth was -20.6% (active).
`O=C(/C=C/c1ccc(Cl)cc1)c1nc2ccccc2n1Cc1ccc(F)cc1` showed a growth of 26.8%.
`CC[C@]12C=CCN3CC[C@@]4(c5ccc(OC)cc5N(C)[C@H]4[C@@](O)(C(=O)OC)[C@@H]1OC(=O)CCC[P+](C1CCCCC1)(C1CCCCC1)C1CCCCC1)[C@@H]32` was tested, and the growth was 4.64% (active).
With `CC1=C2C(=C[C@@](C)(COP(=O)(Oc3ccccc3)Oc3ccccc3)[C@@H]2O)C(=O)[C@@](C)(O)C12CC2` the growth was -35.4% (active).
In the case of `CC(=O)Oc1ccccc1C(=O)NC([Se])=NC1CCCCC1`, the growth is reported as 6.6% (active).
With `CCOP(=O)(CC(F)(F)C(F)(F)F)OCC` the growth was 91.6%.
For `CC(C)C[C@H](NC(=O)CNC(=O)C[C@H]1O[C@@H]2OC3(C)CC[C@H]4[C@H](C)CC[C@@H]([C@H]1C)[C@@]24OO3)B(O)O`, the growth was 13.6%.
In the case of `C[C@H]1[C@@H](Oc2ccc(-c3cn(-c4ccnc5cc(Cl)ccc45)nn3)cc2)O[C@@H]2OC3(C)CC[C@H]4[C@H](C)CC[C@@H]1[C@@]24OO3`, the growth is reported as 25.3%.
`C[C@H]1[C@H](OC(=O)CCC(=O)N(CCCc2cn(-c3ccc([N+](=O)[O-])cc3)nn2)CCNc2ccnc3cc(Cl)ccc23)O[C@@H]2OC3(C)CC[C@H]4[C@H](C)CC[C@@H]1[C@@]24OO3` was tested, and the growth was 53.5%.
With `COc1cc2cc(C(=O)N3C[C@@H](CCl)c4c3cc(OC(=O)N3CCN(C)[C@@H]5CSSC[C@@H]53)c3ccccc43)[nH]c2c(OC)c1OC` the growth was -13.4% (active).
With `COc1cc2cc(C(=O)N3C[C@@H](CCl)c4c3cc(OC(=O)N3CCN(C(=O)CCC(=O)N5CCN(C)CC5)[C@@H]5CSSC[C@@H]53)c3ccccc43)[nH]c2c(OC)c1OC` the growth was -67.7% (active).
With `COC(=O)c1ccc(-n2cc(CCCN(CCNc3ccnc4cc(Cl)ccc34)C(=O)CCC(=O)O[C@@H]3O[C@@H]4OC5(C)CC[C@H]6[C@H](C)CC[C@@H]([C@H]3C)[C@@]46OO5)nn2)cc1` the growth was 52.1%.
In the case of `O=C([Se]C1C=CCCC1)c1ccc(C(=O)[Se]C2C=CCCC2)s1` (centres undefined), the growth is reported as 4.46% (active).
For `O=C(/C=C/c1cccc(Br)c1)c1nc2ccccc2n1Cc1ccc(F)cc1`, the growth was 33.1%.
With `CC[C@]12C=CCN3CC[C@@]4(c5ccc(OC)cc5N(C)[C@H]4[C@@](O)(C(=O)OC)[C@@H]1OC(=O)CCC[P+](c1ccc(C)cc1)(c1ccc(C)cc1)c1ccc(C)cc1)[C@@H]32` the growth was -85.2% (active).
With `O=C(NC([Se])=NC1CCCCC1)c1ccccc1` the growth was 11.6%.
With `O=C(/C=C/c1ccc(F)cc1)c1nc2ccccc2n1Cc1ccc(F)cc1` the growth was 6.65% (active).
For `O=C(/C=C/c1ccccc1)c1nc2ccccc2n1Cc1ccc(Br)cc1`, the growth was -47% (active).
For `C=CC[Se]C(=O)c1cncc(C(=O)[Se]CC=C)c1`, the growth was -14% (active).
For `COc1ccc(OC)c(/C=C/C(=O)c2nc3ccccc3n2Cc2ccc(F)cc2)c1`, the growth was -30.9% (active).
`O=C(/C=C/c1ccc(F)cc1)c1nc2ccccc2n1Cc1ccc(Br)cc1` was tested, and the growth was -59.4% (active).
With `CC[C@]12C=CCN3CC[C@@]4(c5ccc(OC)cc5N(C)[C@H]4[C@@](O)(C(=O)OC)[C@@H]1OC(=O)CCCC[P+](c1ccc(C)cc1)(c1ccc(C)cc1)c1ccc(C)cc1)[C@@H]32` the growth was -86.6% (active).
With `CC(C)N=C([Se])NC(=O)c1cccs1` the growth was 0.572% (active).
With `CC1=C(CCC=NNC(N)=O)C2=C(C)C3(CC3)[C@@](C)(O)C(=O)C2=C1` the growth was -24.8% (active).
Work on `Cc1ccc2[nH]c(=S)n(-c3ccc(F)cc3)c(=O)c2c1` yielded a growth of 106%.
For `C#CC[Se]C(=O)c1ccc2n[se]nc2c1`, the growth was 63.9%.
For `CC1=C(COCCOC(=O)c2ccc(S(=O)(=O)F)cc2)C2=C(C)C3(CC3)[C@@](C)(O)C(=O)C2=C1`, the growth was 2.07% (active).
With `CC12CCC3(CCC(=O)NCCCNc4ccnc5cc(Cl)ccc45)[C@@](C)(OO[C@]3(C)O1)O2` the growth was 7.06% (active).
In the case of `O=C(/C=C/c1ccc(Br)cc1)c1nc2ccccc2n1Cc1ccc(Br)cc1`, the growth is reported as -14.4% (active).
Molecule `COC(=O)CCn1c(-c2ccc(-n3cc(-c4ccc(O[C@H]5O[C@@H]6OC7(C)CC[C@H]8[C@H](C)CC[C@@H]([C@H]5C)[C@@]68OO7)cc4)nn3)cc2)nc2ccccc21` has a growth of 11.4%.
For `CC1=C(C=O)C2=C(C)C3(CC3)[C@@](C)(O)C(=O)C2=C1`, the growth was 2.24% (active).
In the case of `N#C[Se]CC(=O)Nc1cccc(C(F)(F)F)c1`, the growth is reported as -9.31% (active).
`CCC[Se]C(=O)c1ccc(C(=O)[Se]CCC)s1` was tested, and the growth was -11.9% (active).
For `C[C@H]1[C@@H](CC(=O)N[C@@H](Cc2coc3ccccc23)B(O)O)O[C@@H]2OC3(C)CC[C@H]4[C@H](C)CC[C@@H]1[C@@]24OO3`, the growth was -28.2% (active).
For `O=C(/C=C/c1ccco1)c1nc2ccccc2n1Cc1ccc(F)cc1`, the growth was 70.9%.
`COC(=O)C[C@](O)(CCC(C)C)C(=O)O[C@H]1C(OC)=C[C@@]23CCCN2CCc2cc4c(cc2[C@@H]13)OCO4` was tested, and the growth was -26.2% (active).
`C[C@H]1[C@H](OC(=O)CCC(=O)N(CCCc2cn(-c3ccc(C#N)cc3)nn2)CCNc2ccnc3cc(Cl)ccc23)O[C@@H]2OC3(C)CC[C@H]4[C@H](C)CC[C@@H]1[C@@]24OO3` gave a growth of 58.2%.
